This note sets out measurements from PubChem BioAssay.

Assay [1] can be described thus: small molecules captured by biotinylated probe aFSTL3 – biochemical, small-molecule microarray, fluorescence 635/667, stem cell growth factor project, primary screen (AID 1064).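 Note: measures binding of the biotinylated anti-FSTL3 antibody to printed compounds.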 The settings on record: higher = more signal.
Assay [2] can be described thus: binders from COS7 lysate, DM2A8 probe, primary screen, torsin A project, cell lysate, small-molecule microarray, fluorescence 635/667 (AID 1065). The settings on record: higher = more signal, COS7 lysate expressing mutant human TOR1A.
Assay [3] can be described thus: small molecules captured by biotinylated probe aFGF2 – biochemical, small-molecule microarray, fluorescence 635/667, stem cell growth factor project, primary screen (AID 1067).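 Note: measures binding of biotinylated aFGF2 protein to printed compounds on slides; z-score merges feature fluorescence and signal-to-noise across triplicate slides.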 Particulars: higher = more signal.
Assay [4] in a line: small molecules captured by biotinylated probe aFGF10 – biochemical, small-molecule microarray, fluorescence 635/667, stem cell growth factor project, primary screen (AID 1071).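 Note: score merges 667 nm spot intensity and signal to noise from triplicate slides.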 Particulars: higher = more signal.
For assay [5], the target named is Neurogenic locus notch homolog protein 2 (Homo sapiens) (UniProt Q04721). Put plainly: small molecules binding Notch2 protein – biochemical, small-molecule microarray, 635 nm fluorescence, stem cell growth factors, primary screen (AID 1073). Particulars: higher = more signal.
Assay [6] has as its target Pro-neuregulin-1, membrane-bound isoform (Homo sapiens) (UniProt Q02297). Put plainly: small molecules binding neuregulin-1 protein – biochemical, small-molecule microarray, fluorescence 635/667, psychiatric disease protein project, primary screen (AID 1075).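 Note: score combines 667 nm spot fluorescence with signal to noise.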 Particulars: NRG1 binding, 635 nm fluorescence, higher = more signal.
Assay [7] relates to Neuregulin-1 EGF-like domain. As to the kind of experiment: small molecules binding NRG1 EGF domain – biochemical, small-molecule microarray, 635 nm fluorescence, primary screen (AID 1081).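 Note: binding of the protein to compounds printed on small-molecule microarray slides.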 Particulars: higher = more signal.
Assay [8] is described as follows: FRG1 expression reporter modulators in myotubes – cell-based, C2C12 myotubes, firefly/Renilla luciferase, luminescence, FRG1 inhibition for FSHD, primary screen (AID 1084). Particulars: FRG1 promoter luciferase, higher = more signal, called active from +8 up or from −8 down.
Assay [9] in a line: small molecules captured by biotinylated probe aFST – biochemical, small-molecule microarray, fluorescence 635/667, stem cell growth factor project, primary screen (AID 1086).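 Note: score merges 667 nm fluorescence with signal-to-noise of each printed compound spot.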 The settings on record: higher = more signal.
Assay [10] can be described thus: binders of probe aHhip on microarray, primary screen, stem cell growth factor project, biochemical, small-molecule microarray, fluorescence 635/667 (AID 1087).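 Note: score merges spot fluorescence at 667nm with spot signal to noise ratio.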 Particulars: higher = more signal.
For assay [11], the system named is PRMT1 (protein arginine N-methyltransferase 1). As to the kind of experiment: small molecules binding arginine methyltransferase PRMT1 – biochemical, small-molecule microarray, 635 nm fluorescence, primary screen (AID 1088).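 Note: binding of Prmt1 protein to compounds spotted on small-molecule microarray slides.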 Particulars: higher = more signal.
Assay [12] is described as follows: growth effects on S. cerevisiae YJM789 – YJM789 clinical isolate, OD600, 24 h, basal, primary screen (AID 1089).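 Note: growth of clinical yeast isolate S. cerevisiae YJM 789 seeded 1000 cells per well; test concentration not given here.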 The settings on record: higher = more signal, called active from +8 up or from −8 down.
The nature of assay [13]: S. pombe growth modifiers, basal conditions – strain 972, OD600, 24 h, no modulator, primary screen (AID 1090).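 Note: basal condition with compound alone and no growth modifier present; test concentration not given here.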 Particulars: S. pombe 972 growth, higher = more signal, called active from +8 up or from −8 down.
Assay [14] can be described thus: budding yeast growth modifiers under rapamycin – strain BY4716, OD600, 96 h, primary screen (AID 1091). Note: test concentration not given here. Particulars: S. cerevisiae BY4716 + rapamycin, higher = more signal, called active from +8 up or from −8 down.
In assay [15] the target is Torsin-1A-interacting protein 2 (Homo sapiens) (UniProt Q8NFQ8). Put plainly: small molecules binding lysate-expressed LULL1 – cell lysate, human LULL1 lysate, 635/667 nm fluorescence, primary screen (AID 1092).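 Note: probe is lysate of COS7 cells overexpressing human LULL1; score merges per-feature 667 nm fluorescence with signal-to-noise.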 Particulars: small-molecule microarray, hLULL1 lysate binding, 635 nm fluorescence; higher = more signal.
The nature of assay [16]: optical density change of DRC41 E. coli – strain DRC41, OD650, 24 h, E. coli filamentation project, primary screen (AID 1093).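 Note: MC1000 strain lacking acrAB efflux and sulA so SOS filamentation is blocked; test concentration not given here.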 The settings on record: E. coli DRC41 growth, higher = more signal, called active from +8 up or from −8 down.
Assay [17] can be described thus: probe aLefty2 binding to arrayed compounds – biochemical, biotinylated probe, 635/667 nm fluorescence, primary screen (AID 1094).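 Note: score merges spot fluorescence near 667 nm with spot signal-to-noise ratio.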 The settings on record: small-molecule microarray, higher = more signal.
Assay [18] relates to Noggin (protein binding on small-molecule microarray). Put plainly: small molecules binding Noggin protein – biochemical, 635/667 nm fluorescence, primary screen (AID 1095).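 Note: score merges 667 nm feature fluorescence with signal to noise over triplicate slides.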 Particulars: 635 nm fluorescence, higher = more signal.
In assay [19] the target is Neurogenic locus notch homolog protein 3 (Homo sapiens) (UniProt Q9UM47). As to the kind of experiment: small molecules binding NOTCH3 protein – biochemical, 635/667 nm fluorescence, primary screen (AID 1096). The settings on record: small-molecule microarray, 635 nm fluorescence, higher = more signal.
A short description of assay [20]: probe aEGFR binding to arrayed compounds – biochemical, biotinylated probe, 635/667 nm fluorescence, primary screen (AID 1097).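 Note: probe is a biotinylated anti-EGFR antibody binding compounds printed on slides; score combines fluorescence near 667 nm and signal to noise of each spot.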 Particulars: small-molecule microarray, higher = more signal.

Where “and” joins values, the source holds several entries; their conditions need not be identical. Equal entries are not always repeated. A structure can be active in one record and inactive in another. Calls of active or inactive are those of the source.

Neurogenic locus notch homolog protein 3 (Homo sapiens), sequence (Q9UM47 whole entry, looked up): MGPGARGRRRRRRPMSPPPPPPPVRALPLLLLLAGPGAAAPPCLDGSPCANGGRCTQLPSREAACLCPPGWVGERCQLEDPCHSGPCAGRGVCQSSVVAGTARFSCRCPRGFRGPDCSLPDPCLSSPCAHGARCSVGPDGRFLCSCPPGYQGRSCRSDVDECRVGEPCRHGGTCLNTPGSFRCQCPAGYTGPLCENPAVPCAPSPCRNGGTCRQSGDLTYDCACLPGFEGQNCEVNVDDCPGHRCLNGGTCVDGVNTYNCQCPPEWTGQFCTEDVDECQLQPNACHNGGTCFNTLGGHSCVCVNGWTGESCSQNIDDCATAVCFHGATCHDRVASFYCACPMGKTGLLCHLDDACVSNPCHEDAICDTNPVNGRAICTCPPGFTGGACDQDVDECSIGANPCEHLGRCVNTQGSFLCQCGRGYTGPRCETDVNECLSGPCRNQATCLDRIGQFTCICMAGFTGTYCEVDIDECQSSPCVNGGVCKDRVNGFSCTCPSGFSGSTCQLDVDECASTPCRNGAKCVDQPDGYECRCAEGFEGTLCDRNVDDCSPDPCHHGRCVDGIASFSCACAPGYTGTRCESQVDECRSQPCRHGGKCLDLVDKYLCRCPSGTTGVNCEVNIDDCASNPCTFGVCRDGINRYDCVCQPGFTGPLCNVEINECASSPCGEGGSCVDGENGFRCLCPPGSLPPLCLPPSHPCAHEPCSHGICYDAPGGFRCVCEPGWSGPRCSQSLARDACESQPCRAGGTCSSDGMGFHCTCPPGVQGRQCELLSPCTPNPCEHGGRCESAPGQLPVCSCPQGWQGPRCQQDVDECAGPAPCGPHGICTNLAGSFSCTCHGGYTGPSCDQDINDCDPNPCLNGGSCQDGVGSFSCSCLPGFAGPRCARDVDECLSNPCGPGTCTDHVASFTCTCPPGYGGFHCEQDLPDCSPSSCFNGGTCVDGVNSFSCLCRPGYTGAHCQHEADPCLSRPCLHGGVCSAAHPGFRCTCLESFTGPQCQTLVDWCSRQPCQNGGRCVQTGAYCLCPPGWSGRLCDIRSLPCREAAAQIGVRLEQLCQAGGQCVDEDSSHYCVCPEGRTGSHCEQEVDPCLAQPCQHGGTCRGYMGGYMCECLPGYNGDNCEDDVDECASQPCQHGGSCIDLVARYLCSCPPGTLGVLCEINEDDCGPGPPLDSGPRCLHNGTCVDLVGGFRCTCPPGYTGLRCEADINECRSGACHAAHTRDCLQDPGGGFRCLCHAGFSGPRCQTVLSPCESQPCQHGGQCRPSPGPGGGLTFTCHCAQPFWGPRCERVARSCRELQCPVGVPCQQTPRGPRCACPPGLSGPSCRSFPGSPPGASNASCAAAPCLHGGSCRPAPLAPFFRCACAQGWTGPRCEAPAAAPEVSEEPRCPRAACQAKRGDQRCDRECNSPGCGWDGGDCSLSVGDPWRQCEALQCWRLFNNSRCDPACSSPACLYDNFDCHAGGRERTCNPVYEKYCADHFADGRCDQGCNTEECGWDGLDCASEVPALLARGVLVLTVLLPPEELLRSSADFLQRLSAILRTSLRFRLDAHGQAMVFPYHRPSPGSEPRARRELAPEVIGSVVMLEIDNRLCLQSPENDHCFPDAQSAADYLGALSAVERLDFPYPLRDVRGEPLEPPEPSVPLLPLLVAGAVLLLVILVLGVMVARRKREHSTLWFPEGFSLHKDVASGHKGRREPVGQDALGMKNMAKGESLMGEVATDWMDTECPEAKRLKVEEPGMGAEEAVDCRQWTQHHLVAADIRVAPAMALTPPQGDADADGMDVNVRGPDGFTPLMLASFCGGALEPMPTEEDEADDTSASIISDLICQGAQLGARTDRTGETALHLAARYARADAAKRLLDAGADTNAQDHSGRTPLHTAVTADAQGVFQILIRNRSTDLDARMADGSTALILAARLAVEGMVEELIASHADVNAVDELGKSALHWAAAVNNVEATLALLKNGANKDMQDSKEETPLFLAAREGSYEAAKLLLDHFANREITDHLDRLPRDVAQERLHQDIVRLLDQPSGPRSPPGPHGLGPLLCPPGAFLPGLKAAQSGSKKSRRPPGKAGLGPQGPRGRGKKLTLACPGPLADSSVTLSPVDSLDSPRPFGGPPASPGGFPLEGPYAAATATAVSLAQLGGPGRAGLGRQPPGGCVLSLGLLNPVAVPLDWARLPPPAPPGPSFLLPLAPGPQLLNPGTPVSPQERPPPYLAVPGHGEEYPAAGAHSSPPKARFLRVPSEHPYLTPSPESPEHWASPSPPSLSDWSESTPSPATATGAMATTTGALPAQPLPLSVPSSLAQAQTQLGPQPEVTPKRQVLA
Pro-neuregulin-1, membrane-bound isoform (Homo sapiens), sequence (Q02297 whole entry, looked up, the tested form may be a part, canonical isoform): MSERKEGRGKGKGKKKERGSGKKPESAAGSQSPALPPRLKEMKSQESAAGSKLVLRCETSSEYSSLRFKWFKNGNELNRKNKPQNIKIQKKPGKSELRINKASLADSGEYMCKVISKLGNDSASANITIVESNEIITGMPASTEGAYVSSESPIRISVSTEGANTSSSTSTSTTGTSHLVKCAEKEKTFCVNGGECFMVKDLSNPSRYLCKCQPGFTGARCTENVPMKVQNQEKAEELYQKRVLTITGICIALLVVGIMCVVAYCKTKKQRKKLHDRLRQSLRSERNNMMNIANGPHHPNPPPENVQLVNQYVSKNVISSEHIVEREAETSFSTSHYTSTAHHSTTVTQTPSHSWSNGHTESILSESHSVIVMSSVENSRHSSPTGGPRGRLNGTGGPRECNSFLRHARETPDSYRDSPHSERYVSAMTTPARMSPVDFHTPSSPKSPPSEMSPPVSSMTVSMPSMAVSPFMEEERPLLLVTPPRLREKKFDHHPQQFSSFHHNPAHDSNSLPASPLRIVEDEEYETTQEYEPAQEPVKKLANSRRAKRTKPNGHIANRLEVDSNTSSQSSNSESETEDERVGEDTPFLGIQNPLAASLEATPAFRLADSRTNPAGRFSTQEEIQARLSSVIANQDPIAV
Torsin-1A-interacting protein 2 (Homo sapiens), sequence (Q8NFQ8 whole entry, looked up): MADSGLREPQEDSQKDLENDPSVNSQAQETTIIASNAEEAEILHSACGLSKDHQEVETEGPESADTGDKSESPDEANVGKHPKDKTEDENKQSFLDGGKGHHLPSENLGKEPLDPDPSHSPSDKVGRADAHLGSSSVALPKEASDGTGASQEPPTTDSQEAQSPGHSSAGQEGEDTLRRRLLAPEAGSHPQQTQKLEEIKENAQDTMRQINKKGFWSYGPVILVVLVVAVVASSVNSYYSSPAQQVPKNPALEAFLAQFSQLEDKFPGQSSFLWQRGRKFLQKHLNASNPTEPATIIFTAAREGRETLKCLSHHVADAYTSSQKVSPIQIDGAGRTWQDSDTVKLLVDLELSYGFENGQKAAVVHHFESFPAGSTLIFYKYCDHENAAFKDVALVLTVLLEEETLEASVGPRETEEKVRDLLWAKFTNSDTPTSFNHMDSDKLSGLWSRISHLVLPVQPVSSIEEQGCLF

Turning to `CCOC(=O)c1ccc(NC(=O)O[C@H]2[C@H](OC(=O)Nc3ccccc3)[C@@H](OC(=O)Nc3ccccc3)[C@@H](OC)O[C@@H]2CO)cc1`, the composite z-score is 0.181 and 0.179 in assay [1]; 0.791 and 0.936 in assay [2]; 0.211 and 0.164 in assay [3]; 1.01 and 1.18 in [4]; 1.59 and 1.44 in assay [5]; 1.46 and 1.3 in assay [6]. The composite z-score in assay [7] was 1.33 and 1.43; in assay [9] it was 1.29 and 1.2; in assay [10], 0.167 and 0.24; in assay [11] it was 1.53 and 1.54; in assay [15], 3.22 and 3.23; in assay [17] it was 0.244 and 0.0626. For the same molecule, the composite z-score in assay [18] was 0.893 and 0.71; in assay [19] it was 1.02 and 1.08; in [20], 0.145 and 0.11. In addition, the z-score in assay [8] is 1.13 (inactive) and 0.183 (inactive); in [12] it was 1.77 (inactive) and 1.97 (inactive); in assay [13], 1.07 (inactive) and 1.71 (inactive); in assay [14], 4.37 (inactive) and 7.27 (inactive); in [16], -0.221 (inactive) and -1 (inactive).
Turning to `C=C[C@H](C)[C@H](O)c1ccc(O)c2ccccc12`, the composite z-score in [1] is 0.101 and 0.398; in [2], 0.848 and -0.282; in [3] it was -0.144 and -0.0541; in [4], -0.737 and -0.0937; in assay [5], -1.43 and -0.16; in [6], -0.532 and -0.889. Besides, the composite z-score is 0.316 and -0.53 in [7]; -1.03 and -0.735 in [9]; -0.12 and -0.0994 in assay [10]; -0.0037 and -0.738 in [11]; 0.48 and 0.622 in assay [15]; -0.274 and -0.168 in assay [17]. Further, the composite z-score is -0.431 and -0.211 in assay [18]; -0.283 and -0.073 in [19]; -0.275 and -0.203 in assay [20]. For the same molecule, the z-score in [8] is -0.891 (inactive) and -0.971 (inactive); in assay [12], -3.96 (inactive) and -3.22 (inactive); in assay [13], -10.7 (active) and -6.18 (inactive); in [14], 4.04 (inactive) and 4.01 (inactive); in assay [16], 1.84 (inactive) and 1.81 (inactive).
Consider `Cc1cc2c(nc1C)CCCN2CC(O)CN1CCCc2nc(-c3ccc(Br)cc3)ccc21` (stereo not given), for which the composite z-score is 0.738 and 1.41 in assay [1]; 0.694 and 0.644 in assay [2]; 0.115 and 0.363 in assay [3]; 0.902 and 0.602 in assay [4]; 1.15 and 1.39 in assay [5]; 1.56 and 1.11 in [6]. The composite z-score in [7] was 1.16 and 1.11; in assay [9], 0.916 and 0.891; in assay [10] it was 0.968 and 2.11; in assay [11] it was 1.55 and 1.54; in assay [15], 1.25 and 1.75; in [17], 0.467 and 0.823. In addition, the composite z-score in [18] was 1.02 and 0.741; in assay [19], 1.1 and 1.11; in assay [20] it was 0.304 and 0.48. Besides, the z-score in assay [8] is 4.83 (inactive) and 2.39 (inactive); in [12] it was 0.612 (inactive) and 1.25 (inactive); in assay [13], -3.62 (inactive) and -0.716 (inactive); in assay [14], -1.15 (inactive) and -0.578 (inactive); in assay [16] it was -0.804 (inactive) and 0.109 (inactive).
Regarding `C[C@@H]1CC[C@H]2C(=O)NC[C@@H](O)CN2[C@H]1c1ccc(Br)cc1`, the composite z-score in assay [1] is -0.194 and -0.181; in assay [2] it was 0.332 and 0.0997; in assay [3], -0.116 and -0.134; in [4], 0.23 and 0.0389; in assay [5] it was -0.556 and -0.244; in [6], 0.229 and -0.138. Further, the composite z-score in assay [7] is 0.693 and 0.72; in assay [9] it was -0.304 and 0.127; in assay [10], -0.3 and -0.134; in [11], -0.0838 and -0.473; in assay [15], 0.759 and -0.129; in assay [17], -0.136 and -0.253. Besides, the composite z-score in [18] is 0.561 and -0.0536; in assay [19], -0.0857 and -0.344; in assay [20], -0.171 and -0.0356. Also, the z-score in assay [8] is 0.674 (inactive) and -0.078 (inactive); in [12] it was -0.77 (inactive) and 0.443 (inactive); in assay [13], -0.0565 (inactive) and -0.0682 (inactive); in assay [14] it was -0.451 (inactive) and 0.389 (inactive); in assay [16], 0.0565 (inactive) and 0.377 (inactive).
On to `CCOC(=O)[C@@H]1CC2O[C@]23C[C@@H]1C(=O)N1CCC[C@@H]1[C@H]3O[Si](C)(C)C(C)(C)C` (stereo not given in full), for which the composite z-score in [1] was -0.224 and -0.287; in assay [2] it was -0.457 and -0.0006; in assay [3], -0.238 and -0.0048; in assay [4], -0.235 and -0.144; in assay [5], -1.08 and -0.312; in assay [6], -0.737 and -0.343. Besides, the composite z-score in assay [7] was -1.07 and -0.585; in assay [9] it was -0.378 and 0.223; in assay [10], -0.207 and -0.231; in assay [11], -1.64 and -0.147; in [15] it was -1.04 and 0.179; in [17] it was -0.357 and -0.0163. Moreover, the composite z-score was -0.355 and 0.12 in assay [18]; -0.868 and -0.199 in [19]; -0.12 and -0.0314 in assay [20]. The z-score in assay [8] was -0.304 (inactive) and 0.333 (inactive); in [12], -0.418 (inactive) and -1.22 (inactive); in assay [13], -1.05 (inactive) and -0.791 (inactive); in assay [14], -0.435 (inactive) and -0.321 (inactive); in [16] it was -0.458 (inactive) and -0.86 (inactive).
Consider `CCN1C(=O)[C@H]2[C@H]3[C@H](O)[C@H](O)CC(=NNC(=O)OCc4ccc(OC)cc4)[C@H]3CC[C@H]2C1=O`, for which the composite z-score in assay [1] was 2.2; in assay [2] it was 0.349; in assay [3], -0.0775; in assay [4], 0.284; in [5] it was -0.0863; in [6], -0.116. Further, the composite z-score in [7] was -0.222; in [9], 1.03; in [10] it was -0.0482; in assay [11], 0.0536; in assay [15], 0.677; in [17] it was 0.656. Further, the composite z-score in assay [18] was -0.283; in [19], -0.143; in assay [20], 0.0004. Moreover, the z-score in assay [8] is -0.0988 (inactive); in assay [12], 0.523 (inactive); in assay [13], -0.312 (inactive); in [14], 0.41 (inactive); in assay [16], -0.17 (inactive).
